High-throughput results: PubChem BioAssay, National Center for Advancing Translational Sciences (NCATS)
JMJD2A Tudor inh: blocks the human JMJD2A Tudor domain; AlphaScreen JMJD2A-Tudor / H3K4me3 peptide binding; O75164; AID 504339; 390,000 compounds, 4.4% hits; Potency, µM (series often up to 114 µM), most hits filed as inhibitors; note: nearly all actives have a fitted effect of over 50% in size
BAZ2B block: blocks human BAZ2B | Q9UIF8 | AlphaScreen BAZ2B-H3K14Ac peptide displacement | Potency, µM (series often up to 114 µM), actives largely listed as inhibitors | 360,000 compounds, 4.4% hits | AID 504333; note: nearly all actives have a fitted effect of over 60% in size
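In this displacement format the biotinylated H3(5-23) peptide acetylated at Lys14 serves as ligand at 50 nM, with BAZ2B at 50 nM in PBS pH 7.4 containing 0.01% Tween-20. Donor and acceptor beads are 10 ug/mL final.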
PLK1 PBD block: inhibitors of human PLK1 polo-box domain binding; P53350; Plk1 PBD binding of FITC phosphopeptide, fluorescence polarization; Potency, µM, most hits filed as inhibitors; 360,000 compounds, 2.8% hits; note: series mostly up to about 57 µM; nearly all actives have a fitted effect of over 65% in size
G9a inh: G9a (human) methyltransferase inhibition; Q96KQ7; G9a H3K9 monomethylation, AlphaScreen, 2 h; Potency, µM (doses to about 102 µM), most hits filed as inhibitors; 350,000 compounds, 8.8% hits; AID 504332; note: nearly all actives have a fitted effect of over 75% in size
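Quantitative HTS format: methyltransferase activity on a biotin-tagged H3K9 peptide is measured by AlphaScreen, using a rabbit anti-monomethyl-H3K9 antibody with streptavidin donor and anti-IgG acceptor beads. Final levels are 20 nM enzyme, 500 nM peptide, 20 uM SAM; 2 h RT.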
ALOX12 inh: inhibitors of human 12S-lipoxygenase ALOX12; purified 12hLO, xylenol orange hydroperoxide absorbance; 580,000 compounds, 1.1% hits; Potency, µM (doses to about 108 µM), most hits filed as inhibitors; P18054
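Hydroperoxide product was detected by ferrous iron/xylenol orange as the 573 to 405 nm absorbance ratio. Arachidonic acid at 40 uM (final) was turned over for 30 min at room temperature by 150 nM human 12hLO, pH 7.0 Hepes buffer, after 15 min compound preincubation.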
HP1b binding inh: HP1-beta chromodomain-methylated histone interaction inhibition; P83916; AlphaScreen HP1-beta / biotin-H3K9me3 peptide binding; Potency, µM (doses to about 114 µM), actives largely listed as inhibitors; 390,000 compounds, 0.56% hits; AID 540317; note: nearly all actives have a fitted effect of over 70% in size
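Compound inhibition of the preformed complex between 50 nM HP1-beta and 50 nM biotinylated H3K9me3 peptide was read by AlphaScreen. Buffer was PBS pH 7.4 with 0.01% Tween-20. Incubations ran 30 min at room temperature, with 10 ug/mL donor/acceptor beads.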
Numbers stand for hits; . = inactive; ? = inconclusive; / = no result shown; [ ] = dose if it differs, or a comment. The list is not random: actives were taken first. Their share in the collection is about 9%. Calls come from the whole dose curve; as a rule, active = well fitted curve in the direction sought with a large enough effect; inconclusive = small, poorly fitted or top-dose-only effect, or another doubt; inactive = no such curve, though single readings can be large; an effect the other way counts as inactive or inconclusive.

SMILES | JMJD2A Tudor inh | BAZ2B block | PLK1 PBD block | G9a inh | ALOX12 inh | HP1b binding inh
CC1(C2CC(=O)c3c(O)ccc(O)c3C2)OCCO1 (stereo not drawn) | / | / | . | / | ? | /
COCCn1c(C(=O)N2CCCC2)cc2c1C[C@H]1CN(C(=O)c3ccccc3)[C@@](Cc3ccc(F)cc3)(C(=O)OC)[C@@H]21 | . | ? | . | ? | . | .
COc1cc(-c2cc3nc(NC4CCCCC4)ccn3n2)cc(OC)c1OC | / | / | . | / | . | /
Cn1c(O)c(N=Nc2ccccc2)c2ccccc21 | . | . | ? | 22µM | . | .
CC1CCCN(c2csc3ccccc3c2=O)C1 (stereo not drawn) | . | . | / | . | ? | .
O=C(CCNS(=O)(=O)c1ccccc1)OCC(=O)c1ccc(F)cc1 | . | . | . | . | . | .
CCOC(=O)C1=C(C)N(C)C(=O)C1CC(=O)O (stereo not drawn) | 56µM | . | ? | . | . | .
C#CCOCCOCCOCCNc1nc(N2CCN(C(=O)C([C@@H](C)CC)n3cc(C(N)Cc4ccc(O)cc4)nn3)CC2)nc(N2CCN(C(=O)[C@H](CCC(=O)O)n3cc(C(N)CC(C)C)nn3)CC2)n1 (stereo partly drawn) | 56µM | 50µM | . | ? | . | .
CCOC(=O)c1cc(S(=O)(=O)NCc2ccc(Cl)cc2)[nH]n1 | . | ? | / | 7.9µM | . | .
N#Cc1c(NC(=O)c2cnn3cccnc23)sc2c1CCCC2 | . | . | 23.8µM | 39.8µM | . | .
CC(C)n1c(S(=O)(=O)O)nc2ccccc21 | . | . | . | 44.7µM | / | .
CCCN1C(=O)/C(=C/c2ccc(C)s2)SC1=Nc1ccc(OC)cc1 | ? | ? | . | . | . | .
C=CCNC(=O)/C=C/c1cccc(OC)c1 | / | / | / | / | . | /
COc1ccc(/C=N/n2c(-c3n[nH]c4c3CCC4)n[nH]c2=S)c(OC)c1OC | 4.5µM | . | ? | 1.3µM | ? | ?
O=C(c1cccs1)n1nc(-c2ccccc2)nc1NCc1ccco1 | ? | . | 26.7µM | . | ? | .
COc1cccc(NC(=O)CCP(C)(=O)O)c1 | .[11.4 µM] | / | . | . | . | .
CC(NC(N)=O)C(=O)Nc1ccc(Cl)c(S(=O)(=O)Nc2ccc(Cl)cc2)c1 (stereo not drawn) | . | . | . | . | . | .
CCOC(=O)Cn1c(=O)oc2cc(S(=O)(=O)Nc3cc(OCC)ccc3OCC)ccc21 | . | . | . | . | . | .
CCC(=O)Nc1cccc(NC(=S)NC(=O)c2cccc(C)c2)c1 | . | . | . | ? | 35µM | ?
O=C(CCS(=O)(=O)c1ccc(Br)cc1)Nc1ccc(F)cc1F | . | . | / | . | . | .
CCOc1ccccc1NC(=O)C(=O)/C=C(\O)c1cc(OC)ccc1OC | 20µM | . | 21µM | ? | . | .
Cn1ccc(C(=O)NC(=S)Nc2ccc([N+](=O)[O-])cc2O)n1 | . | . | . | 25.1µM | . | .
COC(=O)c1ccc(OC(=O)CS(=O)c2ccccc2[N+](=O)[O-])cc1 (stereo not drawn) | . | . | ? | / | ? | .
CCOc1ccc(C(=O)N2CCN(c3cc(=O)n4nc(-c5ccccc5C)sc4n3)CC2)cc1 | / | / | / | / | . | /
Cc1ccc2c(c1)c(C)c(C)n2CC(O)Cn1nc(C)cc1C (stereo not drawn) | ? | . | . | 45µM | . | .
SMILES | JMJD2A Tudor inh | BAZ2B block | PLK1 PBD block | G9a inh | ALOX12 inh | HP1b binding inh
S=c1[nH]nc(-c2cccs2)n1/N=C/c1cn(-c2ccccc2)nc1-c1cccs1 | ? | ? | . | / | . | .
Cc1ccc2c(cnn2C(=O)CCC(=O)NCc2cccc(Br)c2)c1 | . | . | . | / | . | .
Oc1c(C(c2ccc(Cl)cc2Cl)N2CCN(c3ccccc3)CC2)sc2nc(-c3ccco3)nn12 (stereo not drawn) | . | . | / | 11µM | . | .
N#CC(C#N)=C1C=C2C=C(N3CCCCC3)CCC2CC1 (stereo not drawn) | ? | 45µM | . | ? | / | ?
C[C@H](NC(=O)[C@@H]1Cc2ccccc2CN1)C(=O)NC1CCCCC1 | . | . | . | 79.4µM | . | .
CC(C)S(=O)(=O)c1csc(C(=O)NN)c1-n1cccc1 | . | ? | . | . | . | .
COc1ccc(/C=C/c2onc(C)c2S(=O)(=O)N2CCC(C(=O)N3CCCCC3)CC2)cc1 | . | . | / | . | ? | .
CC(=O)c1cc2c(cc1NC(=O)c1cnc(C)cn1)OCO2 | . | . | . | . | . | .
CCOC(=O)c1c(N)sc(C(=O)N2CCCCCC2)c1C | . | . | . | . | . | .
CCc1ccc(S(=O)(=O)c2nnn3c2nc(N(C)Cc2ccccc2)c2cc(Cl)ccc23)cc1 | . | . | / | . | . | .
O=C(CCc1ccccc1)NCC(c1ccco1)N1CCc2ccccc21 (stereo not drawn) | ? | ? | . | .[0.501 µM] | . | ?
CCOc1ccc(/C=C2\SC(=S)N(CCC(=O)Nc3ccc(C(=O)O)cc3)C2=O)cc1 | 25µM | 22µM | ? | 28µM | ? | ?
CCCNC(=O)c1ccc(C2SCC(=O)N2CCc2ccccc2)cc1 (stereo not drawn) | . | . | . | 44.7µM | . | .
O=C(NC1CC1)c1ccc2cncn2c1 | / | / | / | / | . | /
Cc1ccc(C(C)C)c(OCC(=O)NNC(=O)Nc2ccccc2)c1 | . | / | . | / | . | .
